Source: PubChem BioAssay (NCI)
The panel holds about 83,000 compounds, 20% with a hit somewhere; the sample as a whole holds those more often.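 Percent growth is the endpoint: 0 to 100 indicates growth inhibition (40 means 60% inhibition), 0 means no net growth, and negative values indicate cell death.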 The source made the active and inactive calls. The calls were made as follows: active = growth percent below 10; inactive = the rest.

Experiments:
Assay in all cases: NCI-60 one-dose screen, 48 h (100 = growth as untreated, 0 = no growth, -100 = all killed)
Settings in all cases: 10 µM unless noted
T-47D breast = test system: T-47D breast
BT-549 breast = test system: BT-549 breast
MDA-MB-435 melanoma = test system: MDA-MB-435 melanoma
SW-620 colon = test system: SW-620 colon
MCF7 breast = test system: MCF7 breast
HCT-116 colon = test system: HCT-116 colon
KM12 colon = test system: KM12 colon
HCC-2998 colon = test system: HCC-2998 colon

Measured: growth

COc1ccc(-c2cnc3c(-c4cccc5cnccc45)cnn3c2)cc1
active: HCT-116 colon -15%
inactive: T-47D breast 22.8% | BT-549 breast 50.1% | MDA-MB-435 melanoma 62.9% | SW-620 colon 60.7% | MCF7 breast 78.7% | KM12 colon 63.1%

CC(C)(C)[Si](C)(C)OC1[C@@H](O[Si](C)(C)C(C)(C)C)[C@@H](CNC(=O)NC(=O)CCl)O[C@H]1n1cnc2c(NC(=O)Nc3ccccc3)ncnc21 (stereo partly specified)
active: T-47D breast -45.7% | BT-549 breast -85.9% | MDA-MB-435 melanoma -79.1% | SW-620 colon -49.7% | MCF7 breast -71.8% | HCT-116 colon -99% | KM12 colon -79.4%

O=C(Cc1ccc(/C=C/C(=O)c2nccs2)cc1)Nc1ccccc1
inactive: T-47D breast 92.8% | BT-549 breast 93% | MDA-MB-435 melanoma 100% | SW-620 colon 51.9% | MCF7 breast 84.4% | HCC-2998 colon 105% | KM12 colon 70.7%

CN1CCN(C(=O)[C@]23CCC(C)(C)C[C@H]2C2=CC[C@@H]4[C@@]5(C)C/C(=C/c6ccncc6)C(=O)C(C)(C)[C@@H]5CC[C@@]4(C)[C@]2(C)CC3)CC1
inactive: T-47D breast 37% | BT-549 breast 80.2% | MDA-MB-435 melanoma 48.2% | SW-620 colon 33.8% | MCF7 breast 18.1% | HCT-116 colon 16.4% | KM12 colon 45.8%

CC(c1ccccc1)C(C(=O)c1ccccc1)c1ccccc1 (stereo unspecified)
inactive: T-47D breast 91.5% | BT-549 breast 101% | MDA-MB-435 melanoma 110% | SW-620 colon 97.7% | MCF7 breast 98% | HCT-116 colon 74.5% | KM12 colon 104%

Cc1nn(-c2ccccc2)c(Cl)c1/C=C/C(=O)c1ccc(F)cc1
inactive: T-47D breast 82.5% | BT-549 breast 92.9% | MDA-MB-435 melanoma 87% | SW-620 colon 64.7% | MCF7 breast 41.5% | HCT-116 colon 51.1% | KM12 colon 84.9%

CN1CCN(CCNc2nccc(-c3c(-c4cccc(O)c4)nc4sccn34)n2)S1(=O)=O
inactive: T-47D breast 68.5% | BT-549 breast 52.3% | MDA-MB-435 melanoma 29.2% | SW-620 colon 65.4% | MCF7 breast 71.3% | HCT-116 colon 25.1% | KM12 colon 34.4%

COc1cc(C2C3=C(COC3=O)N(CCO)c3cc4c(cc32)OCO4)cc(OC)c1OC (stereo unspecified)
active: MDA-MB-435 melanoma -2.88% | MCF7 breast -6.88% | HCT-116 colon 4.34% | KM12 colon 5.43%
inactive: T-47D breast 36.7% | BT-549 breast 10.6% | SW-620 colon 18.8%

COc1cc(/C=C\c2cc(/C=C\c3ccc(O)c(OC)c3)n(C(=O)COc3ccccc3)n2)ccc1O
active: BT-549 breast -3.68% | MDA-MB-435 melanoma 8.84% | SW-620 colon 7.35% | MCF7 breast 1.3% | HCT-116 colon 3.68% | KM12 colon 8.96%
inactive: T-47D breast 12.4%

N/C(=N\C(N)=N\c1nc2ccccc2s1)c1cnccn1
inactive: T-47D breast 18.2% | BT-549 breast 38.3% | SW-620 colon 11.4% | MCF7 breast 11.4%
active: MDA-MB-435 melanoma 4.7% | HCT-116 colon 8.53% | KM12 colon 8.11%

COc1cc(/C=C2\COc3ccc(-c4ccccc4)cc3C2=O)cc(OC)c1
inactive: T-47D breast 70.3% | BT-549 breast 74.7% | MDA-MB-435 melanoma 66% | SW-620 colon 62.8% | MCF7 breast 57.3% | HCT-116 colon 62.1% | KM12 colon 68.5%

CCSCC1CC(O)(c2ccccc2)CC(c2ccc(F)cc2)O1 (stereo unspecified)
active: T-47D breast -4.7% | BT-549 breast -0.126% | MDA-MB-435 melanoma 5.06% | SW-620 colon 8.68% | MCF7 breast -11.3% | HCT-116 colon 1.4% | KM12 colon -47.2%

CC1=C(C(=O)/C=C/c2ccc(N(C)C)cc2)C(c2ccccc2)NC(=S)N1 (stereo unspecified)
inactive: T-47D breast 101% | BT-549 breast 118% | MDA-MB-435 melanoma 102% | SW-620 colon 98.8% | MCF7 breast 99.2% | HCT-116 colon 101% | KM12 colon 101%

CC(=O)[C@@H]1CC[C@]2(C(N)=O)CC[C@]3(C)[C@H](CC[C@@H]4[C@@]5(C)CCCNC(C)(C)[C@@H]5CC[C@]43C)[C@@H]12
inactive: T-47D breast 93.9% | BT-549 breast 87.1% | MDA-MB-435 melanoma 83.9% | SW-620 colon 90.4% | MCF7 breast 72.1% | HCT-116 colon 65.1% | KM12 colon 90.5%

CC1(C)NCCC[C@]2(C)[C@H]3CC[C@@H]4[C@H]5[C@H](C(=O)/C=C/c6ccco6)CC[C@]5(CO)CC[C@@]4(C)[C@]3(C)CC[C@@H]12
inactive: T-47D breast 75.7% | BT-549 breast 89.1% | MDA-MB-435 melanoma 66.7% | SW-620 colon 69.7% | MCF7 breast 46.6% | HCT-116 colon 33.7% | KM12 colon 82.9%

COc1cccc(-c2nc3occn3c2-c2ccnc(NCCNS(=O)(=O)c3cccc4ccccc34)n2)c1
inactive: T-47D breast 87.3% | BT-549 breast 105% | MDA-MB-435 melanoma 102% | SW-620 colon 113% | MCF7 breast 95.5% | HCC-2998 colon 132% | KM12 colon 93.8%

CN1CCC(=C(c2ccccc2)c2ccccc2)C(c2ccccc2)C1 (stereo unspecified)
inactive: T-47D breast 93.7% | BT-549 breast 97.1% | MDA-MB-435 melanoma 102% | SW-620 colon 92.9% | MCF7 breast 86.7% | HCT-116 colon 71.3% | KM12 colon 97.3%

CCOC(=O)c1cc(C(=O)c2ccc(OC)cc2)n2ccc(/C=C/c3cc[n+](CC(=O)c4ccc(OC)cc4)cc3)cc12
active: SW-620 colon 5.72% | MCF7 breast -62.6%
inactive: T-47D breast 36.3% | BT-549 breast 86% | MDA-MB-435 melanoma 77% | HCC-2998 colon 36.7% | KM12 colon 91.9%

O=C(/C=C/c1ccc(F)cc1)c1ccc(NC(=O)N2CCN(c3cc4c(cc3F)c(=O)c(C(=O)O)cn4C3CC3)CC2)cc1
inactive: T-47D breast 93.6% | BT-549 breast 75.7% | MDA-MB-435 melanoma 95.3% | SW-620 colon 92% | MCF7 breast 96.9% | HCC-2998 colon 103% | KM12 colon 100%

CCNC(=O)Oc1ccc(/C(=C(\C)c2ccccc2)c2ccc(OCCN3CCCCC3)cc2)cc1
inactive: T-47D breast 24.1% | BT-549 breast 65.2% | MDA-MB-435 melanoma 65.5% | SW-620 colon 59.1% | HCT-116 colon 40.5% | HCC-2998 colon 84.9% | KM12 colon 50.8%

CCOC(=O)c1cc(C(=O)c2ccc(OC)c(OC)c2)n2c1ccc1ccccc12
inactive: T-47D breast 85.3% | BT-549 breast 100% | MDA-MB-435 melanoma 89.5% | SW-620 colon 93.4% | MCF7 breast 80% | HCC-2998 colon 109% | KM12 colon 98.4%

O=C(c1ccccc1)N1N=C(c2ccc(-n3ccc(C(F)(F)F)n3)c(F)c2)CC1c1ccc[nH]1 (stereo unspecified)
inactive: T-47D breast 90.6% | BT-549 breast 110% | MDA-MB-435 melanoma 102% | SW-620 colon 108% | MCF7 breast 96.4% | HCC-2998 colon 112% | KM12 colon 104%

O=C1c2cccc3c(-c4ccc5c(c4)ncn5C4CCCCC4)ccc(c23)C(=O)N1c1nc2ccccc2s1
inactive: T-47D breast 72.6% | BT-549 breast 95.8% | MDA-MB-435 melanoma 100% | SW-620 colon 108% | MCF7 breast 69% | HCC-2998 colon 93% | KM12 colon 83.8%

CCN1Cc2nc3sc(C)c(C)c3c(=O)n2C=C1C
active: BT-549 breast -5.48% | MCF7 breast -41.8%
inactive: T-47D breast 37.1% | MDA-MB-435 melanoma 48.1% | SW-620 colon 15.6% | HCC-2998 colon 81.2% | KM12 colon 14.5%

C=C1C(=O)O[C@H]2[C@H]1CC/C(COC(=O)NCCc1c[nH]c3ccc(OC)cc13)=C\CC[C@@]1(C)O[C@@H]21
active: T-47D breast -35.3% | BT-549 breast -22.1% | SW-620 colon -56.2% | HCT-116 colon -82.5%
inactive: MDA-MB-435 melanoma 14.7% | HCC-2998 colon 75.1% | KM12 colon 63.1%

COc1ccc(C(=O)Nc2cccc(C3CCc4c(cc(OC)c(OC)c4OC)O3)c2)cc1 (stereo unspecified)
inactive: T-47D breast 15.8% | BT-549 breast 40.9% | SW-620 colon 28.8% | MCF7 breast 33.1% | HCC-2998 colon 80.1% | KM12 colon 29.4%
active: MDA-MB-435 melanoma -14.9%

Cc1ncc(C(=O)Nc2ccc(CN3CCN(C)CC3)c(C(F)(F)F)c2)cc1C#Cc1cnc(N)cc1C#N
active: MDA-MB-435 melanoma -95.8% | SW-620 colon -57.4% | HCT-116 colon -71.5% | KM12 colon -83.1%
inactive: T-47D breast 57.8% | BT-549 breast 38% | HCC-2998 colon 54.5%

C/C(=N\Nc1cc(C)nc2ccc(Br)cc12)c1ccc([N+](=O)[O-])cc1
inactive: T-47D breast 62% | BT-549 breast 105% | MDA-MB-435 melanoma 72.6% | SW-620 colon 49.3% | HCT-116 colon 13.3% | HCC-2998 colon 55.8% | KM12 colon 75.5%

Cc1cc(C)c(S(=O)(=O)Oc2ccccc2[N+](=O)[O-])c(C)c1
inactive: T-47D breast 38.8% | BT-549 breast 40.6% | MCF7 breast 13.3% | HCC-2998 colon 32.1% | KM12 colon 23%
active: MDA-MB-435 melanoma -2.54% | SW-620 colon 8.04%

COc1ccc(CNCCN2C(=O)c3ccc4c5c(ccc(c35)C2=O)C(=O)N(CCNCc2ccc(OC)c(OC)c2OC)C4=O)c(OC)c1OC
active: T-47D breast -18.4% | BT-549 breast -11.4% | MDA-MB-435 melanoma -48.2% | SW-620 colon -37% | MCF7 breast -67.1% | HCC-2998 colon -79.5% | KM12 colon -41.4%

C=C1C(=O)O[C@H]2[C@H]1CC/C(CNC(=O)CCc1ccc(OC)cc1)=C\CC[C@@]1(C)O[C@@H]21
inactive: T-47D breast 40.8% | BT-549 breast 43.1% | MDA-MB-435 melanoma 14.3% | SW-620 colon 19% | HCT-116 colon 19.8% | HCC-2998 colon 97.5% | KM12 colon 97.4%

Cn1cc(CC2CC(=O)N(c3ccccc3)C2=O)sc1=NC(=O)c1ccccc1 (stereo unspecified)
inactive: T-47D breast 91.1% | BT-549 breast 87.2% | MDA-MB-435 melanoma 101% | SW-620 colon 94.5% | MCF7 breast 99.2% | HCC-2998 colon 100% | KM12 colon 98.6%

O=C(CSc1nc2sc3c(c2c(=O)n1-c1ccc(Cl)cc1)CCCC3)Nc1nc(-c2cccc(Br)c2)cs1
inactive: T-47D breast 76.9% | BT-549 breast 92.1% | MDA-MB-435 melanoma 97.5% | SW-620 colon 78.9% | MCF7 breast 87.4% | HCC-2998 colon 107% | KM12 colon 83.8%
